ChEMBL document CHEMBL1961873, “Compounds: GSK PKIS; Assays: Nanosyn kinase panel” (2012)

How the values were obtained:
[1] = tested on: Epidermal growth factor receptor (Homo sapiens), P00533 [L858R,T790M]; conditions: at 0.1 µM
[2] = tested on: Epidermal growth factor receptor (Homo sapiens), P00533 [L858R,T790M]; conditions: at 1 µM
[3] = target: Ephrin type-A receptor 2 (Homo sapiens) (UniProt P29317); conditions: at 0.1 µM
[4] = target: Ephrin type-A receptor 2 (Homo sapiens) (UniProt P29317); conditions: at 1 µM
[5] = target: Ephrin type-A receptor 3 (Homo sapiens) (UniProt P29320); conditions: at 0.1 µM
[6] = target: Ephrin type-A receptor 3 (Homo sapiens) (UniProt P29320); conditions: at 1 µM
[7] = target: Ephrin type-A receptor 4 (Homo sapiens) (UniProt P54764); conditions: at 0.1 µM
[8] = target: Ephrin type-A receptor 4 (Homo sapiens) (UniProt P54764); conditions: at 1 µM
[9] = target: Ephrin type-B receptor 2 (Homo sapiens) (UniProt P29323); conditions: at 0.1 µM
[10] = target: Ephrin type-B receptor 2 (Homo sapiens) (UniProt P29323); conditions: at 1 µM
[11] = target: Ephrin type-B receptor 3 (Homo sapiens) (UniProt P54753); conditions: at 0.1 µM
[12] = target: Ephrin type-B receptor 3 (Homo sapiens) (UniProt P54753); conditions: at 1 µM
[13] = target: Ephrin type-B receptor 4 (Homo sapiens) (UniProt P54760); conditions: at 0.1 µM
[14] = target: Ephrin type-B receptor 4 (Homo sapiens) (UniProt P54760); conditions: at 1 µM
[15] = target: Receptor tyrosine-protein kinase erbB-2 (Homo sapiens) (UniProt P04626); conditions: at 0.1 µM
[16] = target: Receptor tyrosine-protein kinase erbB-2 (Homo sapiens) (UniProt P04626); conditions: at 1 µM
[17] = target: Receptor tyrosine-protein kinase erbB-4 (Homo sapiens) (UniProt Q15303); conditions: at 0.1 µM
[18] = target: Receptor tyrosine-protein kinase erbB-4 (Homo sapiens) (UniProt Q15303); conditions: at 1 µM
[19] = target: Tyrosine-protein kinase Fer (Homo sapiens) (UniProt P16591); conditions: at 0.1 µM
[20] = target: Tyrosine-protein kinase Fer (Homo sapiens) (UniProt P16591); conditions: at 1 µM
[21] = target: Tyrosine-protein kinase Fes/Fps (Homo sapiens) (UniProt P07332); conditions: at 0.1 µM
[22] = target: Tyrosine-protein kinase Fes/Fps (Homo sapiens) (UniProt P07332); conditions: at 1 µM
[23] = target: Fibroblast growth factor receptor 1 (Homo sapiens) (UniProt P11362); conditions: at 0.1 µM
[24] = target: Fibroblast growth factor receptor 1 (Homo sapiens) (UniProt P11362); conditions: at 1 µM
[25] = target: Fibroblast growth factor receptor 2 (Homo sapiens) (UniProt P21802); conditions: at 0.1 µM
[26] = target: Fibroblast growth factor receptor 2 (Homo sapiens) (UniProt P21802); conditions: at 1 µM
[27] = target: Fibroblast growth factor receptor 3 (Homo sapiens) (UniProt P22607); conditions: at 0.1 µM
[28] = target: Fibroblast growth factor receptor 3 (Homo sapiens) (UniProt P22607); conditions: at 1 µM
[29] = target: Fibroblast growth factor receptor 4 (Homo sapiens) (UniProt P22455); conditions: at 0.1 µM
[30] = target: Fibroblast growth factor receptor 4 (Homo sapiens) (UniProt P22455); conditions: at 1 µM
[31] = target: Tyrosine-protein kinase Fgr (Homo sapiens) (UniProt P09769); conditions: at 0.1 µM
[32] = target: Tyrosine-protein kinase Fgr (Homo sapiens) (UniProt P09769); conditions: at 1 µM
[33] = target: Vascular endothelial growth factor receptor 1 (Homo sapiens) (UniProt P17948); conditions: at 0.1 µM
[34] = target: Vascular endothelial growth factor receptor 1 (Homo sapiens) (UniProt P17948); conditions: at 1 µM
[35] = target: Receptor-type tyrosine-protein kinase FLT3 (Homo sapiens) (UniProt P36888); conditions: at 0.1 µM
[36] = target: Receptor-type tyrosine-protein kinase FLT3 (Homo sapiens) (UniProt P36888); conditions: at 1 µM
[37] = tested on: Receptor-type tyrosine-protein kinase FLT3 (Homo sapiens), P36888 [D835Y]; conditions: at 0.1 µM
[38] = target: Non-receptor tyrosine-protein kinase TYK2 (Homo sapiens) (UniProt P29597); conditions: at 1 µM;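 note: values are mean percent inhibition of TYK2 kinase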
[39] = target: Tyrosine-protein kinase receptor TYRO3 (Homo sapiens) (UniProt Q06418); conditions: at 0.1 µM
[40] = target: Tyrosine-protein kinase receptor TYRO3 (Homo sapiens) (UniProt Q06418); conditions: at 1 µM
[41] = target: Tyrosine-protein kinase Yes (Homo sapiens) (UniProt P07947); conditions: at 0.1 µM
[42] = target: Tyrosine-protein kinase Yes (Homo sapiens) (UniProt P07947); conditions: at 1 µM
[43] = target: Tyrosine-protein kinase ZAP-70 (Homo sapiens) (UniProt P43403); conditions: at 0.1 µM
[44] = target: Tyrosine-protein kinase ZAP-70 (Homo sapiens) (UniProt P43403); conditions: at 1 µM
[45] = target: Serine/threonine-protein kinase B-raf (Homo sapiens) (UniProt P15056); conditions: at 0.1 µM
[46] = target: Serine/threonine-protein kinase B-raf (Homo sapiens) (UniProt P15056); conditions: at 1 µM
[47] = tested on: Serine/threonine-protein kinase B-raf (Homo sapiens), P15056 [V600E]; conditions: at 0.1 µM
[48] = tested on: Serine/threonine-protein kinase B-raf (Homo sapiens), P15056 [V600E]; conditions: at 1 µM
[49] = target: RAF proto-oncogene serine/threonine-protein kinase (Homo sapiens) (UniProt P04049); conditions: at 0.1 µM
[50] = target: RAF proto-oncogene serine/threonine-protein kinase (Homo sapiens) (UniProt P04049); conditions: at 1 µM
[51] = target: Interleukin-1 receptor-associated kinase 4 (Homo sapiens) (UniProt Q9NWZ3); conditions: at 0.1 µM
[52] = target: Interleukin-1 receptor-associated kinase 4 (Homo sapiens) (UniProt Q9NWZ3); conditions: at 1 µM
[53] = target: Leucine-rich repeat serine/threonine-protein kinase 2 (Homo sapiens) (UniProt Q5S007); conditions: at 0.1 µM
[54] = target: Leucine-rich repeat serine/threonine-protein kinase 2 (Homo sapiens) (UniProt Q5S007); conditions: at 1 µM
[55] = tested on: Leucine-rich repeat serine/threonine-protein kinase 2 (Homo sapiens), Q5S007 [G2019S]; conditions: at 0.1 µM
[56] = tested on: Leucine-rich repeat serine/threonine-protein kinase 2 (Homo sapiens), Q5S007 [G2019S]; conditions: at 1 µM

Sequence of Tyrosine-protein kinase Fer (Homo sapiens) (P16591 whole entry, looked up): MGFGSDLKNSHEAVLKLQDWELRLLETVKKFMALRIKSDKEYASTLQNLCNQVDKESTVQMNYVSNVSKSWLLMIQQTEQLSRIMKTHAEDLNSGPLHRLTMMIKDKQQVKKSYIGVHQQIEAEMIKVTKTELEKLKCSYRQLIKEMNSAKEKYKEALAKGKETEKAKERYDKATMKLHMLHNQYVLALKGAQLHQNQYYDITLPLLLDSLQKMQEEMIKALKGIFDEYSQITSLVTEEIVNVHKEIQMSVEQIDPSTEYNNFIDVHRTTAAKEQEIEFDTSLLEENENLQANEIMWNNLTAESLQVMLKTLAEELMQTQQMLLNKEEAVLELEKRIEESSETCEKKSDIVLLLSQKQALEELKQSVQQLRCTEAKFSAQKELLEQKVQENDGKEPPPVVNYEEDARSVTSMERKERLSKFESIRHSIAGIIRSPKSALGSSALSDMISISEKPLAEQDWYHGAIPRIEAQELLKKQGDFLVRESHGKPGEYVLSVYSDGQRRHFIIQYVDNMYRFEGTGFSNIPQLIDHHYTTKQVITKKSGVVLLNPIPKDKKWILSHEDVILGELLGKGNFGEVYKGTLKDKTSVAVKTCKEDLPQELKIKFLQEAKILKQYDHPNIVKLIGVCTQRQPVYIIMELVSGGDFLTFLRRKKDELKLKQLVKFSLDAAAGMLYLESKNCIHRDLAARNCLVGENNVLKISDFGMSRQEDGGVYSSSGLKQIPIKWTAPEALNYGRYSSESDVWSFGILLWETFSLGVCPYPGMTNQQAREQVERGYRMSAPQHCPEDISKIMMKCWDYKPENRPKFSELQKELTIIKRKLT
Sequence of Leucine-rich repeat serine/threonine-protein kinase 2 (Homo sapiens), Q5S007 [G2019S] (Q5S007 whole entry G2019S): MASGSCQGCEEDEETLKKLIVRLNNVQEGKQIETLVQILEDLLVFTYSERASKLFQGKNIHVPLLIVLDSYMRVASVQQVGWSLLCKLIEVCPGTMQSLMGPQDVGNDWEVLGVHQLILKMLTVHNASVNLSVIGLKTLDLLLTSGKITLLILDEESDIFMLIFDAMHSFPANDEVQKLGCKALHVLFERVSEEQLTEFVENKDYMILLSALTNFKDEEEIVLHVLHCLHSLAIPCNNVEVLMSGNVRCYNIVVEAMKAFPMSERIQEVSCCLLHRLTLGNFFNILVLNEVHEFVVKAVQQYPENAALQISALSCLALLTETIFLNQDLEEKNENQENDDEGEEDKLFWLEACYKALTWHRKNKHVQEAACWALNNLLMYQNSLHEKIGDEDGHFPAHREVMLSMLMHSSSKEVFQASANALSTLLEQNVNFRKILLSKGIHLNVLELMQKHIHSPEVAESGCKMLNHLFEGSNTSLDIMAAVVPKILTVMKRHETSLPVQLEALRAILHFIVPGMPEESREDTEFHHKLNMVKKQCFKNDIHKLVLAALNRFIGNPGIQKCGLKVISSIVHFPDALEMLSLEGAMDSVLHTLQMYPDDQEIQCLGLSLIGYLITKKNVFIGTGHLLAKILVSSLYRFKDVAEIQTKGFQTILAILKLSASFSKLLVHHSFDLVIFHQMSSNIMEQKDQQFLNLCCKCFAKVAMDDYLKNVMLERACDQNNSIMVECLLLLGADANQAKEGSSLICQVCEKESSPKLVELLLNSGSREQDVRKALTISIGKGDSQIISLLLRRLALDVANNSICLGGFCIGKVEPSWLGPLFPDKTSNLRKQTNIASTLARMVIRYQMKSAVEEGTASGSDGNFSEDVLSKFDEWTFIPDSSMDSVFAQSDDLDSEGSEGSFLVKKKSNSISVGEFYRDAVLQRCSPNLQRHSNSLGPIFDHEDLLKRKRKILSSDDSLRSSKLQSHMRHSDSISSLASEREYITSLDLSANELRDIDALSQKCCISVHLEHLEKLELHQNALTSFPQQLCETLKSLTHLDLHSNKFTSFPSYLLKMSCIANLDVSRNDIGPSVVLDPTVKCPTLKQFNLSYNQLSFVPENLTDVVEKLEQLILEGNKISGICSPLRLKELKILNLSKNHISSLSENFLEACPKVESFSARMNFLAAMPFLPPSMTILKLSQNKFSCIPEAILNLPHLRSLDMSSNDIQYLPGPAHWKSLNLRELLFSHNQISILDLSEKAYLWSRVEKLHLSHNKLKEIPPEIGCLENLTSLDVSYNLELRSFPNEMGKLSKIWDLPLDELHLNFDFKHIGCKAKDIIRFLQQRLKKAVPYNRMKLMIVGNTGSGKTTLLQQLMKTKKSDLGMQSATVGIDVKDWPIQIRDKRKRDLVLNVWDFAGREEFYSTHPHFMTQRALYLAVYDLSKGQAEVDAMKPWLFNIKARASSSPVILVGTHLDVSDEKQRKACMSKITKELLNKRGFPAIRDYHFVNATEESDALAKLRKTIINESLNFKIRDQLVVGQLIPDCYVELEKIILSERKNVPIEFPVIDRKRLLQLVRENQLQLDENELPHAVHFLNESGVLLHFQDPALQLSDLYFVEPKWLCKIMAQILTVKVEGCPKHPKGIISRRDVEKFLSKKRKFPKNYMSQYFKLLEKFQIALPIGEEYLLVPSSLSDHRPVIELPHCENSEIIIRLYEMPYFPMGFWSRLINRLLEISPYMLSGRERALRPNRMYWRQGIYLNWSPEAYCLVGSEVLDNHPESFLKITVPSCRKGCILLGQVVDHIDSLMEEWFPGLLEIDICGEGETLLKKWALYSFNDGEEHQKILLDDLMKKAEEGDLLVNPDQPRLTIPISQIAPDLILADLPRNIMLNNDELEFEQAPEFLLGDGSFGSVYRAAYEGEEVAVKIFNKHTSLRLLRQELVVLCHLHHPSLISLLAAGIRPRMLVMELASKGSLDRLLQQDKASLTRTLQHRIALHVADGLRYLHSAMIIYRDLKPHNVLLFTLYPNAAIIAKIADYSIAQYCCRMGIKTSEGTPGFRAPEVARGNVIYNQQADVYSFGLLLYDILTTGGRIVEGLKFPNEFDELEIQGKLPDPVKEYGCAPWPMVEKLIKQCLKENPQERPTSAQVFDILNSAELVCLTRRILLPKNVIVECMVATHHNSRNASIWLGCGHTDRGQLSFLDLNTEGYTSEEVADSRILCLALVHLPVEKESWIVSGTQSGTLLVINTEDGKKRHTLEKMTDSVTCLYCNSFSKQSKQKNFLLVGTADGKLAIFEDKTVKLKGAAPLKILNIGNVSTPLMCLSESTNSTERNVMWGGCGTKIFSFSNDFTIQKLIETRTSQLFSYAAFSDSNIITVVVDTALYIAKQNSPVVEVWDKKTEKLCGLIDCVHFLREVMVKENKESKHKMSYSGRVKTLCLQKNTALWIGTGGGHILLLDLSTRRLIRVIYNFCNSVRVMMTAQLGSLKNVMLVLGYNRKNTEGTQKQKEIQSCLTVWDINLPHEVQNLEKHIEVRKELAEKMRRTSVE
Sequence of Tyrosine-protein kinase Yes (Homo sapiens) (P07947 2-543 limits assumed): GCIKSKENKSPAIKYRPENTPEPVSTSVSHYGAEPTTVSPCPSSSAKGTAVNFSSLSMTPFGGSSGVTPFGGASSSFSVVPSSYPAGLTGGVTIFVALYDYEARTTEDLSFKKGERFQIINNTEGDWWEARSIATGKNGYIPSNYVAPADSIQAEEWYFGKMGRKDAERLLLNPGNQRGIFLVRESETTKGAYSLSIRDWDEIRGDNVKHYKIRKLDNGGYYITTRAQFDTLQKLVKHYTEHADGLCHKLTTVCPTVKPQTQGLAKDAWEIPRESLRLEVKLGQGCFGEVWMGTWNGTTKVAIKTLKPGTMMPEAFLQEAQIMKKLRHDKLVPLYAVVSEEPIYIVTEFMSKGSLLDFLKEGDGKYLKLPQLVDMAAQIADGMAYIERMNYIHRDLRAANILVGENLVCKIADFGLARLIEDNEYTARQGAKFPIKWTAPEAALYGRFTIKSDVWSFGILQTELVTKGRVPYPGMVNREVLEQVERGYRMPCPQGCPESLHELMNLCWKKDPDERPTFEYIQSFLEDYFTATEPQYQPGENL
Sequence of Interleukin-1 receptor-associated kinase 4 (Homo sapiens) (Q9NWZ3 whole entry): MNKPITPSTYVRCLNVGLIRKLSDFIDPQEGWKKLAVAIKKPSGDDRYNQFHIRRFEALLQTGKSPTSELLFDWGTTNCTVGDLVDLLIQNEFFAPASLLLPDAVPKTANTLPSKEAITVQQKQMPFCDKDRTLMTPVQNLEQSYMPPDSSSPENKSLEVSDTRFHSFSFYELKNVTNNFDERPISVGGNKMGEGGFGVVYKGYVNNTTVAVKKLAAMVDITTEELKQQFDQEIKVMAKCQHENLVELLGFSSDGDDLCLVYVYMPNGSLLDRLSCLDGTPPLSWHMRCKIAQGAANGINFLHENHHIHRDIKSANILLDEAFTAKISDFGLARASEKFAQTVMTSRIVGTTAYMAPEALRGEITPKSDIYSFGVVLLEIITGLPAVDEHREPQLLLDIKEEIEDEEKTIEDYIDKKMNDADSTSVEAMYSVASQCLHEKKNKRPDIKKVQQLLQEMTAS
Sequence of Tyrosine-protein kinase ZAP-70 (Homo sapiens) (P43403 whole entry): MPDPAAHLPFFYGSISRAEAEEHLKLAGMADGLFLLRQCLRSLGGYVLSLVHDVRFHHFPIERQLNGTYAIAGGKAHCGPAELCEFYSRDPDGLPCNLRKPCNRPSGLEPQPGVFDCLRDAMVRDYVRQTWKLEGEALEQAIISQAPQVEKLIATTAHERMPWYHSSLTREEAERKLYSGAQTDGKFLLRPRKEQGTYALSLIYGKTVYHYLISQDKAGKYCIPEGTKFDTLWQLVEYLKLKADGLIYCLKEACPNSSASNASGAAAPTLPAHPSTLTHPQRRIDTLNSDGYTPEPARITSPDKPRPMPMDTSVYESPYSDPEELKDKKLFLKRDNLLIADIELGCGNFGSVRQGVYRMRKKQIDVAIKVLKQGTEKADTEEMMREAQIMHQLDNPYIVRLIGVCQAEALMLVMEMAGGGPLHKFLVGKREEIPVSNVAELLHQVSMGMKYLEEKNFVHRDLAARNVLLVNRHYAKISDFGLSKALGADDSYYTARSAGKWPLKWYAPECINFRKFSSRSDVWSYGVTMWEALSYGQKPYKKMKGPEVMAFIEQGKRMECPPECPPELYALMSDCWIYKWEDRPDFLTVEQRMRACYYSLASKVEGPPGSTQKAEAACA
Sequence of Leucine-rich repeat serine/threonine-protein kinase 2 (Homo sapiens) (Q5S007 whole entry): as the sequence (Q5S007 whole entry G2019S) above, with S2019G counted along it

Q: How did the inhibition [1] turn out when `CNC(=O)Oc1cc(C)c(/C=C/c2cncc(C(=O)NC)c2)c(C)c1` was run?
A: -1.98%

Q: What about the inhibition [2] of the same compound?
A: -0.11%

Q: And the inhibition [3]?
A: 12%

Q: What about the inhibition [4] of the same compound?
A: 49.6%

Q: What about the inhibition [5] of the same compound?
A: 7.72%

Q: What about the inhibition [6] of the same compound?
A: 17.6%

Q: What about the inhibition [7] of the same compound?
A: 17.7%

Q: What about the inhibition [8] of the same compound?
A: 61.4%

Q: What about the inhibition [9] of the same compound?
A: 12.4%

Q: What about the inhibition [10] of the same compound?
A: 52.8%

Q: And the inhibition [11]?
A: 5.12%

Q: And the inhibition [12]?
A: 6.12%

Q: And the inhibition [13]?
A: 9.51%

Q: What about the inhibition [14] of the same compound?
A: 49.7%

Q: What about the inhibition [15] of the same compound?
A: 0.63%

Q: And the inhibition [16]?
A: -1.51%

Q: And the inhibition [17]?
A: 7.57%

Q: And the inhibition [18]?
A: 13.2%

Q: What about the inhibition [19] of the same compound?
A: 0.78%

Q: What about the inhibition [20] of the same compound?
A: 3.53%

Q: And the inhibition [21]?
A: 5.18%

Q: What about the inhibition [22] of the same compound?
A: 7.85%

Q: What about the inhibition [23] of the same compound?
A: 3.22%

Q: What about the inhibition [24] of the same compound?
A: 0.63%

Q: What about the inhibition [25] of the same compound?
A: 0.21%

Q: And the inhibition [26]?
A: 10.2%

Q: And the inhibition [27]?
A: 2.97%

Q: And the inhibition [28]?
A: 2.24%

Q: What about the inhibition [29] of the same compound?
A: -0.84%

Q: What about the inhibition [30] of the same compound?
A: 0.6%

Q: What about the inhibition [31] of the same compound?
A: 3.83%

Q: And the inhibition [32]?
A: 24.6%

Q: What about the inhibition [33] of the same compound?
A: 0.98%

Q: And the inhibition [34]?
A: 4.03%

Q: What about the inhibition [35] of the same compound?
A: 1.57%

Q: What about the inhibition [36] of the same compound?
A: 1.37%

Q: And the inhibition [37]?
A: 0.68%

Q: What about the inhibition [38] of the same compound?
A: -0.46%

Q: What about the inhibition [39] of the same compound?
A: 1.9%

Q: And the inhibition [40]?
A: 5.43%

Q: What about the inhibition [41] of the same compound?
A: 4.32%

Q: And the inhibition [42]?
A: 23.4%

Q: What about the inhibition [43] of the same compound?
A: 2%

Q: What about the inhibition [44] of the same compound?
A: -0.7%

Q: And the inhibition [45]?
A: 4.75%

Q: And the inhibition [46]?
A: 9.98%

Q: And the inhibition [47]?
A: 4.23%

Q: What about the inhibition [48] of the same compound?
A: 8.52%

Q: And the inhibition [49]?
A: -2.42%

Q: What about the inhibition [50] of the same compound?
A: 1.27%

Q: What about the inhibition [51] of the same compound?
A: -1.38%

Q: What about the inhibition [52] of the same compound?
A: 1.67%

Q: What about the inhibition [53] of the same compound?
A: 7.04%

Q: What about the inhibition [54] of the same compound?
A: 10.5%

Q: And the inhibition [55]?
A: 5.2%

Q: And the inhibition [56]?
A: 18.7%
